Data as given in PubChem BioAssay AID588329 (National Center for Advancing Translational Sciences (NCATS), 2011).
Records with an inconclusive call do not appear. Activity calls are given as the source filed them. The call rests on the fitted dose curve; in most records, active means well fitted inhibition curve with a large enough effect; inconclusive means small, poorly fitted or top-dose-only effect; inactive means flat fitted curve, though single readings scatter.

tested on: Trypanosoma brucei 6-phosphofructokinase (PFK); experiment: Confirmatory Assay to Find Inhibitors of T. brucei phosphofructokinase: ATP-depletion Assay; conditions: recombinant T. brucei PFK, Kinase-Glo ATP depletion luminescence; series mostly up to 57.5 µM
Source text: Various species of the protozoan family Trypanosomatidae are responsible for a range of serious human diseases in tropical and subtropical areas of the world. […] Many of the disorders caused by trypanosomatids are fatal if left untreated, but most currently used drugs are inefficient and toxic. […] Oxidative metabolism involving the mitochondrial tricarboxylic acid cycle and oxidative phosphorylation are repressed in these parasites, and recent RNA interference (RNAi) experiments have shown that even partial depletion of certain individual glycolytic enzymes can lead to the death of cultured parasites. One such glycolytic enzyme, phosphofructokinase (PFK), catalyzes the formation of fructose-1,6-bisphosphate (F1,6BP) and ADP from fructose-6-phosphate (F6P) and ATP, and in many metabolic circumstances makes an important contribution to the control of flux through the glycolytic pathway. As a specific glycolytic target, PFK is particularly attractive as it catalyzes the first irreversible step in glycolysis, and structural and kinetic studies have shown very substantial and essential differences from corresponding host enzymes, allowing for the discovery of parasite-selective inhibitors. NIH Chemical Genomics Center [NCGC] NIH Molecular Libraries Probe Centers Network [MLPCN] MLPCN Grant: MH092153-01 Assay Submitter (PI): Malcom Walkinshaw, University of Edinburgh
Substrate buffer was dispensed into white, solid 1536-well plates at 3ul/well in 0.1M triethanolamine (TEA) buffer, pH 8.0, containing final concentrations of 5 mM MgCl2, 0.01% Tween20, 0.5 mM fructose-6-phosphate (F6P) and 0.1mM ATP. Then, 23nl of compounds or DMSO were delivered to each well using a pin tool. One ul T. brucei PFK (0.1M TEA, 0.01% Tween20, 0.1% bovine serum albumin (BSA) and 1.25nM PFK, final concentrations) was then dispensed, and plates were incubated at room temperature for 45 min. The luminescent detection reagent, Kinase-Glo Plus (Promega), was then added at 2ul/well and incubated for ten minutes at room temperature. The plates were measured on a ViewLux plate reader for luminescent signal using a clear filter with a one second exposure. The %Activity was determined from the corrected luminescence values. As no specific T. brucei PFK inhibitors have been identified in the literature, 1x (1.25nM) and 0x PFK enzyme controls (untreated) were included to normalize %Activity of identified inhibitors; 0x enzyme values corresponded to 100%Activity (full inhibition), while 1x PFK enzyme values were used to normalize 0% activity (no inhibition). The Kinase-Glo Plus protocol varies from the primary screen in that it measures ATP, rather than ADP, concentration, and thus provides a measure of substrate depletion, rather than of product formation. Concentration-response curves were fitted to the signals arising from the resulting luminescence. The concentration-effect curves were then classified based on curve quality (r2), response magnitude and degree of measured activity, and compounds were subsequently categorized based on their curve class. […] Keywords: T. brucei, phosphofructokinase, PFK, glycolysis, luminescence, MLSMR, MLPCN, NIH Roadmap, qHTS, NCGC

Compound	Potency
Cc1cc(NS(=O)(=O)c2ccc(NC(=O)Cc3ccc(Cl)c(Cl)c3)cc2)n(C)n1	1030 nM (active)
CN(C)c1cccc(NS(=O)(=O)c2ccc(NC(=O)Cc3ccc(Cl)c(Cl)c3)cc2)c1	16300 nM (active)
Cc1cc(N[S+](=O)([O-])c2ccc3cc(NC(=O)Cc4ccc(Cl)c(Cl)c4)ccc3c2)no1	5170 nM (active)
Cc1cc(NS(=O)(=O)c2ccc(NC(=O)Cc3cccc(Cl)c3)cc2)no1	5170 nM (active)
Cc1cc(N(C)S(=O)(=O)c2ccc(NC(=O)Cc3ccc(Cl)c(Cl)c3)cc2)no1	2590 nM (active)
O=C(Cc1ccc(Cl)c(Cl)c1)Nc1ccc(S(=O)(=O)Nc2ccc(C(=O)O)cc2)cc1	326 nM (active)
Cc1cc(NS(=O)(=O)c2ccc(NC(=O)Cc3ccc(C)c(F)c3)cc2)no1	5170 nM (active)
Cc1cc(NS(=O)(=O)c2ccc(NC(=O)Cc3ccc(Cl)c(F)c3)cc2)no1	730 nM (active)
Cc1cc(NS(=O)(=O)c2ccc(NC(=O)Cc3ccc(C)c(C)c3)cc2)no1	16300 nM (active)
O=C(Cc1ccc(Cl)c(Cl)c1)Nc1ccc(S(=O)(=O)Nc2ccccc2)cc1	10300 nM (active)
Cc1cc(NC(=O)c2ccc(NC(=O)Cc3ccc(Cl)c(Cl)c3)cc2)no1	inactive
Cc1cc(NS(=O)(=O)c2ccc(NC(=O)Cc3ccc(Cl)cc3)cc2)no1	2590 nM (active)
Cc1cc(NS(=O)(=O)c2ccc(NC(=O)Cc3ccc(Cl)c(Cl)c3)cc2)on1	366 nM (active)
O=C(Cc1ccc(Cl)c(Cl)c1)Nc1ccc(S(=O)(=O)Nc2cccc(O)c2)cc1	2060 nM (active)
Cc1cc(NS(=O)(=O)c2ccc(NCCc3ccc(Cl)c(Cl)c3)cc2)no1	11600 nM (active)
Cc1cc(NS(=O)(=O)Cc2ccc(NC(=O)Cc3ccc(Cl)c(Cl)c3)cc2)no1	2910 nM (active)

Compound	Potency
Cc1cc(NS(=O)(=O)c2ccc(C(=O)NCc3ccc(Cl)c(Cl)c3)cc2)no1	2310 nM (active)
Cc1cc(NS(=O)(=O)c2cccc(NC(=O)Cc3ccc(Cl)c(Cl)c3)c2)no1	16300 nM (active)
Cc1cc(N[S+](=O)([O-])c2ccc(NC(=O)Cc3ccc(Cl)nc3)cc2)no1	18300 nM (active)
O=C(Cc1ccc(Cl)c(Cl)c1)Nc1ccc(S(=O)(=O)Nc2ccn[nH]2)cc1	326 nM (active)
O=C(Cc1ccc(Cl)c(Cl)c1)Nc1ccc(S(=O)(=O)O)cc1	580 nM (active)
Cc1cc(NS(=O)(=O)c2ccc(NC(=O)Cc3ccc(Cl)cc3Cl)cc2)no1	4610 nM (active)
COc1ccc(CC(=O)Nc2ccc(S(=O)(=O)Nc3cc(C)on3)cc2)cc1OC	inactive
Cc1cc(NS(=O)(=O)c2ccc(N(C)C(=O)Cc3ccc(Cl)c(Cl)c3)cc2)no1	1030 nM (active)
Cc1cc(NS(=O)(=O)c2ccc(NC(=O)Cc3ccc(Cl)c(C(F)(F)F)c3)cc2)no1	651 nM (active)
Cc1cc(NS(=O)(=O)c2ccc(NC(=O)Cc3ccc(Cl)c(Cl)c3)cc2)no1	410 nM (active)
Cc1cc(NS(=O)(=O)c2ccc(NC(=O)Cc3ccc4ccccc4c3)cc2)no1	5170 nM (active)
O=C(Cc1ccc(Cl)c(Cl)c1)Nc1ccc(S(=O)(=O)Nc2cccc(C(=O)O)c2)cc1	651 nM (active)
Cc1cc(NS(=O)(=O)c2ccc(NC(=O)CCc3ccc(Cl)c(Cl)c3)cc2)no1	16300 nM (active)
O=C(Cc1ccc(Cl)c(Cl)c1)Nc1ccc(S(=O)(=O)Nc2ccon2)cc1	231 nM (active)
O=C(Cc1ccc(Cl)c(Cl)c1)Nc1ccc(S(=O)(=O)Nc2cncnc2)cc1	651 nM (active)
